Experiment in all cases: protein-binding microarray (PBM); PBM: ~300 nM protein, 6 mM HEPES pH 7.8, 80 mM KCl, 0.5 mM EDTA, 0.5 mM EGTA, 6% glycerol, 35 ng/ul poly-dIdC, 1% milk, 1 h, room temperature; Ap Aiptasia and Nv Nematostella (sea anemones) / Co Capsaspora / Aq Amphimedon (sponge) / Dm Drosophila / Hu human; RHD is the Rel homology domain; high values mean tight binding
What all share (settings): dsDNA, one strand shown

One test concerns the target T1, GST-Ap-NF-kB RHD (Exaiptasia pallida (Aiptasia), UniProt A0A913YAJ5 2-422).
T1 sequence: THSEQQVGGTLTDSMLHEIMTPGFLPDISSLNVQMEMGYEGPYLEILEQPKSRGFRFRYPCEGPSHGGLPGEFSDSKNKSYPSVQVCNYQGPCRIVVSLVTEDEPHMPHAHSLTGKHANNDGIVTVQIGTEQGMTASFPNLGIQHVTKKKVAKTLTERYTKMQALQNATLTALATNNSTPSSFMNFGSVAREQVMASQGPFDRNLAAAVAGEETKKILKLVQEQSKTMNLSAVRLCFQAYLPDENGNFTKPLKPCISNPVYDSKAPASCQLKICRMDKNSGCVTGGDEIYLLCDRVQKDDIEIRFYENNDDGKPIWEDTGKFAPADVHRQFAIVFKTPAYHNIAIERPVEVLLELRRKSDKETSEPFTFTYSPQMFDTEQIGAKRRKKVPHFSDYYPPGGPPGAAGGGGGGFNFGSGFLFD

For test [1], the target named is T2, GST-Nv-NF-kB (Cys allele) (Nematostella vectensis, UniProt E5G601 2-411).
T2 sequence: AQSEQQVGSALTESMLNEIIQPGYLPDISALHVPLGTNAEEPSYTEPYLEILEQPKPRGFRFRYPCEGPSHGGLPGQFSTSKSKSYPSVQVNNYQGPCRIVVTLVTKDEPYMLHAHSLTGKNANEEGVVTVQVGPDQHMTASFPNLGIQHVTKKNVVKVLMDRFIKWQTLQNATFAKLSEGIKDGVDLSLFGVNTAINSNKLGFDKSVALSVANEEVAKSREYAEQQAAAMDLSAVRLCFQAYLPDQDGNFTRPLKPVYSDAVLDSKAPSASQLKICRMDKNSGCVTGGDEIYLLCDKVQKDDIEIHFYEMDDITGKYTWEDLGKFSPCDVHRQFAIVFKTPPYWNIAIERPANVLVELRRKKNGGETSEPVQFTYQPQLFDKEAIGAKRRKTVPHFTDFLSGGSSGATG

In test [2] the target is T3, GST-Nv-NF-kB (Ser allele) (Nematostella vectensis, UniProt A7UNT2 2-411).
T3 sequence: T2 sequence with Q21R, C66S, S207N, E215Q, V217A, E225K, A268E, D399E

Another test deals with T4, GST-Co-NF-kB (Capsaspora owczarzaki, UniProt F1ARL5 200-546).
T4 sequence: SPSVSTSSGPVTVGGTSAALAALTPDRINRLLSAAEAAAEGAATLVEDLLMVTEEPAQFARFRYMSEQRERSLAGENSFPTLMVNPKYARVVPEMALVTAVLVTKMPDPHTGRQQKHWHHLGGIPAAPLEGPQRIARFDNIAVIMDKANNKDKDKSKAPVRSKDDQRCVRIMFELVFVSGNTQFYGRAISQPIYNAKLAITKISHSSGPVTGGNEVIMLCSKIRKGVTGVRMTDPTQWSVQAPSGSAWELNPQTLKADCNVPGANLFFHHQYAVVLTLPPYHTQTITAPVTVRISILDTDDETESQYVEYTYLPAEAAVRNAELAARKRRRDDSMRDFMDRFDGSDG

Another test has as its target T5, GST-Dm-Relish (Drosophila melanogaster, UniProt Q94527 99-473).
T5 sequence: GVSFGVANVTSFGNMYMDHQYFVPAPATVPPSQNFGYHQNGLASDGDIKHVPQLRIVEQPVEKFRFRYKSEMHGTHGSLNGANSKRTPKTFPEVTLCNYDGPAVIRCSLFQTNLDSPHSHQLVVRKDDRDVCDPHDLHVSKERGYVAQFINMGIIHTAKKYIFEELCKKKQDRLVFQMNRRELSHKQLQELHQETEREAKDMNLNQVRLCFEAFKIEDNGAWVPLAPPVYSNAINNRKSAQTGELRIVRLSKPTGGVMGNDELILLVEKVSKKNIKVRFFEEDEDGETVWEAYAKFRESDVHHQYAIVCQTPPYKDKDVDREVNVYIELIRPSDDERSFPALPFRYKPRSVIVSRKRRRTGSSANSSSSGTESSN

Another test deals with T6, GST-Aq-NF-kB (Amphimedon queenslandica, UniProt A9Y5G7 2-389).
T6 sequence: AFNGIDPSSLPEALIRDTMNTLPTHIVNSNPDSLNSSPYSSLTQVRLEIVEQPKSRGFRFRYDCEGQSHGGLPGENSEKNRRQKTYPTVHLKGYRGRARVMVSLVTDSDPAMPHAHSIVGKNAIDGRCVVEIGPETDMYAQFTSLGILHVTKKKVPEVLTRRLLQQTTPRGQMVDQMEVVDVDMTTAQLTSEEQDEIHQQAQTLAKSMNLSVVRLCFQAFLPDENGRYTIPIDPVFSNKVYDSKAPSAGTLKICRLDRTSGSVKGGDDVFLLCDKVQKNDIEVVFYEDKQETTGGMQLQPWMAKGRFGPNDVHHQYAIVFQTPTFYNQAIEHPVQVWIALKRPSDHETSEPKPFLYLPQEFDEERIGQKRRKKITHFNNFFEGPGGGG

A further test deals with GST-Hu-p50 (Homo sapiens, UniProt P19838 7-356).

Substitutions are numbered along the chain they refer to.

GST-Hu-p50, sequence (P19838 7-356): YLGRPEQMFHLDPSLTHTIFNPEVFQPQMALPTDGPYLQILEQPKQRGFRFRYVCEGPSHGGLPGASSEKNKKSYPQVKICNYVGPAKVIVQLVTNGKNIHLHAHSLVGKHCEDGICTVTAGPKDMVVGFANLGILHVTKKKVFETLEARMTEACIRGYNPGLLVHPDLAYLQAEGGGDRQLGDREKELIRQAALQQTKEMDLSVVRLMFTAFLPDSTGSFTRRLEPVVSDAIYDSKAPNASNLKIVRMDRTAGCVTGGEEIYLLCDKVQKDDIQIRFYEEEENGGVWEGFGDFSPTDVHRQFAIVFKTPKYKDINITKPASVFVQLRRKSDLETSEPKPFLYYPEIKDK

For “CCGATTAACATCACAAATCCCCCTGATGTTAATCGGGTCTTGATTCGCTTGACGCTGCTG”, the binding signal with GST-Ap-NF-kB RHD worked out at 8.39 z-score; in test [1] it was 8.44 z-score; in test [2], 9.23 z-score; in the test with GST-Co-NF-kB, 6.1 z-score; with GST-Dm-Relish, 7.73 z-score; in the test with GST-Aq-NF-kB, 6.8 z-score. The binding signal with GST-Hu-p50 came to 7.16 z-score.
For “CCGATTAACATCAAGGATTCCCCTGATGTTAATCGGGTCTTGATTCGCTTGACGCTGCTG”, the binding signal was 9.7 z-score with GST-Ap-NF-kB RHD; 10.5 z-score in test [1]; 10 z-score in test [2]; 6.56 z-score with GST-Co-NF-kB; 9.55 z-score in the test with GST-Dm-Relish; 7.75 z-score with GST-Aq-NF-kB. This sequence registered a binding signal in the test with GST-Hu-p50 of 6.89 z-score.
Regarding “CCGATTAACATCAGGGGCATACCTGATGTTAATCGGGTCTTGATTCGCTTGACGCTGCTG”, the binding signal with GST-Ap-NF-kB RHD was 3.84 z-score; in test [1] it was 4.44 z-score; in test [2] it was 1.94 z-score; in the test with GST-Co-NF-kB, 1.44 z-score; with GST-Dm-Relish, 3.9 z-score; in the test with GST-Aq-NF-kB it was 6.89 z-score. Further, the binding signal in the test with GST-Hu-p50 was 2.64 z-score.
“CCGATTAACATCAGAAAACCCCCTGATGTTAATCGGGTCTTGATTCGCTTGACGCTGCTG”: the binding signal with GST-Ap-NF-kB RHD was determined as 10.8 z-score; in test [1], 10 z-score; in test [2], 11 z-score; with GST-Co-NF-kB it was 4.05 z-score; with GST-Dm-Relish, 10 z-score; with GST-Aq-NF-kB, 8.84 z-score. The sequence further showed a binding signal with GST-Hu-p50 of 8.24 z-score.
“CCGATTAACATCACGTACTCCCCTGATGTTAATCGGGTCTTGATTCGCTTGACGCTGCTG”: the binding signal in the test with GST-Ap-NF-kB RHD was 4.07 z-score; in test [1], 2.77 z-score; in test [2], 3.43 z-score; in the test with GST-Co-NF-kB, 2.99 z-score; in the test with GST-Dm-Relish, 4 z-score; with GST-Aq-NF-kB, 2.92 z-score. In the test with GST-Hu-p50, this sequence yielded a binding signal of 2.83 z-score.
In the case of “CCGATTAACATCAAACTCCCCCCTGATGTTAATCGGGTCTTGATTCGCTTGACGCTGCTG”, the binding signal in the test with GST-Ap-NF-kB RHD came to 7.58 z-score; in test [1], 6.49 z-score; in test [2] it was 6.75 z-score; in the test with GST-Co-NF-kB, 7.67 z-score; with GST-Dm-Relish, 7.11 z-score; with GST-Aq-NF-kB, 6.54 z-score. Moreover, the binding signal in the test with GST-Hu-p50 stood at 6.75 z-score.
Regarding “CCGATTAACATCAATATTTTCCCTGATGTTAATCGGGTCTTGATTCGCTTGACGCTGCTG”, the binding signal was found to be 4.35 z-score in the test with GST-Ap-NF-kB RHD; 6.75 z-score in test [1]; 8.82 z-score in test [2]; 6.01 z-score with GST-Co-NF-kB; 2.69 z-score with GST-Dm-Relish; 4.5 z-score with GST-Aq-NF-kB. Besides, the binding signal in the test with GST-Hu-p50 turned out to be 5.3 z-score.
Regarding “CCGATTAACATCAGGGGATGTTATGATGTTAATCGGGTCTTGATTCGCTTGACGCTGCTG”, the binding signal in the test with GST-Ap-NF-kB RHD was 5.57 z-score; in test [1], 6.43 z-score; in test [2], 7.06 z-score; with GST-Co-NF-kB, 3.17 z-score; with GST-Dm-Relish it was 5.86 z-score; with GST-Aq-NF-kB, 5.53 z-score. Besides, the binding signal in the test with GST-Hu-p50 was 5.29 z-score.
With “CCGATTAACATCAGGGGGTTTCATGATGTTAATCGGGTCTTGATTCGCTTGACGCTGCTG”, the binding signal with GST-Ap-NF-kB RHD amounted to 8.25 z-score; in test [1], 7.15 z-score; in test [2], 7.35 z-score; with GST-Co-NF-kB, 2.56 z-score; with GST-Dm-Relish, 8.76 z-score; with GST-Aq-NF-kB, 6.59 z-score. For the same sequence, the binding signal with GST-Hu-p50 worked out at 6.6 z-score.
“CCGATTAACATCAGGGTTCCCCATGATGTTAATCGGGTCTTGATTCGCTTGACGCTGCTG”: the binding signal is 6.72 z-score in the test with GST-Ap-NF-kB RHD; 5.05 z-score in test [1]; 5.17 z-score in test [2]; 5.37 z-score with GST-Co-NF-kB; 7.85 z-score with GST-Dm-Relish; 4.21 z-score in the test with GST-Aq-NF-kB. The sequence also showed a binding signal with GST-Hu-p50 of 3.83 z-score.
On to “CCGATTAACATCAGCGGGAATCCTGATGTTAATCGGGTCTTGATTCGCTTGACGCTGCTG”, for which the binding signal in the test with GST-Ap-NF-kB RHD amounted to 2.44 z-score; in test [1], 3.26 z-score; in test [2], 2.64 z-score; with GST-Co-NF-kB it was 2.25 z-score; with GST-Dm-Relish, 6.33 z-score; with GST-Aq-NF-kB, 3.03 z-score. This sequence displayed a binding signal with GST-Hu-p50 of 2.21 z-score.

Source of the values: paper PMC5700166.
